Source: PubChem BioAssay (EPA / NIEHS)
Active and inactive are the calls of the source. How the source made its calls: active means hit-call score of the fitted dose curve at least 0.9, where 1 is the maximum; inactive means score below 0.9.

Each compound was assayed on Plasminogen activator inhibitor-1 (PAI1), SERPINE1 (gene 5054) (assay: BSK_BE3C_PAI1: BioMAP Diversity Plus: BE3C Assay for Plasminogen activator inhibitor-1 (PAI1) Biomarker Activity (AID 2283037)). Details: primary human bronchial epithelial cells; actives raise or lower the signal.
Experimental: BSK_BE3C is a cell-based, multiplexed-readout assay that uses bronchial epithelial cell, a human lung primary cell, with measurements taken at 24 hours after chemical dosing in a 96-well plate.BSK_BE3C_PAI1 is an assay component measured in the BSK_BE3C assay. It measures PAI-1 antibody related to regulation of gene expression using ELISA technology.Data from the assay component BSK_BE3C_PAI1 was analyzed into 1 assay endpoint. This assay endpoint, BSK_BE3C_PAI1, was analyzed with bidirectional fitting relative to DMSO as the negative control and baseline of activity. Using a type of binding reporter, gain or loss-of-signal activity can be used to understand changes in the signaling as they relate to the gene SERPINE1. Furthermore, this assay endpoint can be referred to as a primary readout, because this assay has produced multiple assay endpoints where this one serves a signaling function. To generalize the intended target to other relatable targets, this assay endpoint is annotated to the cytokine intended target family, where the subfamily is plasmogen activator inhibitor.
The levels of cell surface (or secreted, indicated by the prefix "s") biomarker endpoints were measured by ELISA. Overt cytotoxicity to cells in confluent adherent cultures (all systems other than the BT system) was assessed by measuring total protein levels using sulforhodamine B (SRB) staining in parallel cultures at the time of biomarker measurements, indicated as SRB endpoints. For proliferation assays for adherent cell types, individual cell types are cultured at sub-confluence and relative cell numbers quantified by SRB staining at time points optimized for each system (48 h: 3C and CASM3C systems; 72 h: BT and HDF3CGF systems; 96 h: SAg system). SRB was performed by staining cells with 0.1% SRB after fixation with 10% TCA and reading wells at 560 nm.Viability and proliferation of PBMC (T cells) was quantified by Alamar Blue reduction for the SAg and BT systems. For PBMC viability (referred to as PBMC Cytotoxicity within the assay endpoint names), cells were plated (75,000/well in a 96-well plate) and then chemical samples added for 1 h before addition of activators, SEB and TSST-1 (20 ng/mL final concentration each). Cells were incubated for 90 h. Then, Alamar Blue (20 uL/well) (Invitrogen, Cat DAL1100) was added for 6 h, and the plates were read with a fluorescence microplate reader at 546/580 nm (excitation/emission). For PBMC proliferation, cells were plated and activated as above but incubated for only 16 h prior to addition of Alamar Blue. Plates were read after 6 h.
In the case of O=C1O[C@H]([C@H](O)CO)C(O)=C1O, the outcome was “inactive”.
In the case of CC(=O)[C@@]1(O)CC[C@H]2[C@@H]3CCC4=CC(=O)CC[C@]4(C)[C@H]3CC[C@@]21C, the outcome was “inactive”.
In the case of CC1=C(C)S(=O)(=O)CCS1(=O)=O, the outcome was “inactive”.
With O=C1CCCCC1 the outcome was “inactive”.
In the case of CC(C)c1cccc(C(C)C)c1NC(=O)NS(=O)(=O)c1cc(C(C)(C)O)co1, the outcome was “inactive”.
With CCCCC(CC)COP(=O)(OCC(CC)CCCC)OCC(CC)CCCC (stereo not given) the outcome was “inactive”.
With COC(=O)[C@H]1[C@H]2C[C@@H]3c4[nH]c5cc(OC)ccc5c4CCN3C[C@H]2C[C@@H](OC(=O)c2cc(OC)c(OC)c(OC)c2)[C@@H]1OC the outcome was “inactive”.
In the case of CC(C)NCC(O)c1ccc(O)c(O)c1 (stereo not given), the outcome was “inactive”.
With OCC(CO)n1cnc(-c2ccc(F)cc2)c1-c1ccnc(Oc2ccccc2)n1 the AC50 was 1.29 µM (active).
In the case of O=C(N[C@@H](c1ccccc1)[C@@H]1CCCCN1)c1cccc(C(F)(F)F)c1Cl, the AC50 was 32.4 µM (active).
For O=C1c2c(O)cccc2Cc2cccc(O)c21, the outcome was “inactive”.
For CCCCC(CC)COC(=O)CCCCCCCC(=O)OCC(CC)CCCC (stereo not given), the outcome was “inactive”.
For CC(=O)OCC(COC(C)=O)OC(C)=O, the outcome was “inactive”.
For NC1CCCCC1, the outcome was “inactive”.
For Cc1ccc(-c2cc(C(F)(F)F)nn2-c2ccc(S(N)(=O)=O)cc2)cc1, the AC50 was 36.6 µM (active).
For O=C(O)c1cccnc1, the outcome was “inactive”.
Cc1cc(Cc2ccc(N)c(C)c2)ccc1N was tested, and the outcome was “inactive”.
For CC(=O)S[C@H](C(=O)N[C@H]1Cc2ccccc2[C@H]2CCC[C@@H](C(=O)O)N2C1=O)C(C)C, the outcome was “inactive”.
For CO[C@@H]1COCC[C@@H]1N[C@@H]1CC[C@@](C(=O)N2CCc3ncc(C(F)(F)F)cc3C2)(C(C)C)C1, the outcome was “inactive”.
For CC1(C)C(=O)NC(=O)N1CO, the outcome was “inactive”.
In the case of CN(C)C(=O)NC1(c2ccccc2)CCN(CCC[C@]2(c3ccc(Cl)c(Cl)c3)CCCN(C(=O)c3ccccc3)C2)CC1, the outcome was “inactive”.
With CCCCc1nc2cccnc2n1Cc1ccc(-c2ccccc2-c2nnn[nH]2)cc1 the outcome was “inactive”.
With OCC(O)CO the outcome was “inactive”.
In the case of Nc1nc(=S)c2[nH]cnc2[nH]1, the outcome was “inactive”.
In the case of CCOCCOCCO, the outcome was “inactive”.
For O=C(Oc1ccccc1)c1cccc(C(=O)Oc2ccccc2)c1, the outcome was “inactive”.
In the case of CC(N)=O, the outcome was “inactive”.
In the case of CCCCCCCCCCCCCCCCO, the outcome was “inactive”.
With CN(C)CCCN1c2ccccc2Sc2ccc(Cl)cc21 the AC50 was 31.9 µM (active).
With Cc1ccc(C(C)(C)C)c(O)c1 the outcome was “inactive”.
c1ccc2occc2c1 was tested, and the outcome was “inactive”.
With CCCCCCCCCC[N+](C)(C)[O-] the outcome was “inactive”.
With CCCCCCCC(=O)OC the outcome was “inactive”.
For CCCCCCC(C=O)=Cc1ccccc1, the outcome was “inactive”.
Oc1ccccc1O was tested, and the outcome was “inactive”.
CCN(CC)CCOc1ccc(C(=C(Cl)c2ccccc2)c2ccccc2)cc1 was tested, and the AC50 was 26.1 µM (active).
With O=C(O)CN(CC(=O)O)CC(=O)O the outcome was “inactive”.
For CCc1nc(N)nc(N)c1-c1ccc(Cl)cc1, the outcome was “inactive”.
CCCC(=O)O was tested, and the outcome was “inactive”.
For COc1ccc(C(=O)Nc2nc3ccccc3c(NCc3ccccc3)c2C#N)cc1, the outcome was “inactive”.
